Results taken from PubChem BioAssay (NCATS).
Values joined by “and” are separate entries in the source; they are usually repeats but may differ in a detail not shown here. Equal values may be shown once. Results filed as inconclusive are left out. Active and inactive are the calls of the source. Unless noted, the call rests on the fitted dose curve; in most records, active means well fitted curve in the direction sought with a large enough effect; inconclusive means small, poorly fitted or top-dose-only effect, or another doubt; inactive means no such curve, though single readings can be large; an effect the other way counts as inactive or inconclusive.

How the values were obtained:
[1] = target: Thyroid hormone receptor beta (Homo sapiens) (UniProt P10828); assay: qHTS assay for small molecule antagonists of thyroid hormone receptor beta signaling (AID 588547; active means well fitted inhibition curve with a large enough effect in the signal ratio, with a control signal flat, not every such curve was filed as active; the % refers to the signal ratio;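 further: cells stimulated with 0.4 nM T3 agonist during compound exposure; on the % scale 0 is the no-effect control and ±100 the full control effect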); conditions: TR-UAS-bla HEK293, beta-lactamase ratio, antagonist mode, 18 h
Procedure, shortened: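 TR-UAS-bla GripTite HEK293 cells in 2% charcoal/dextran FBS medium; compounds 0.59 nM to 92 uM with T3 at 0.4nM final, 18 h at 37 C. Beta-lactamase read by CCF4 fluorescence (460/530 nm); Hill fits gave IC50 and efficacy.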

[2] = target: Voltage-gated inwardly rectifying potassium channel KCNH2 (Homo sapiens) (UniProt Q12809); assay: qHTS Assay for Small Molecule Inhibitors of the Human hERG Channel Activity (AID 588834); conditions: U2OS BacMam hERG, FluxOR thallium flux fluorescence; series mostly up to 46.1 µM;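 further: lower thallium flux fluorescence means stronger hERG block; nearly all actives have a fitted effect of over 50% in size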; further: potency means the concentration at half of the fitted maximal effect
Procedure, shortened: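 Cells were infected with hERG-BacMam virus for 4 hrs at room temperature, grown overnight, then seeded at 2000/well. After dye loading and roughly 10 min compound treatment, thallium influx was triggered and fluorescence recorded.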

[3] = S16 Schwann cell viability assay (CellTiter-Glo assay) (AID 624031); conditions: S16 rat Schwann cells viability, 24 h; series mostly up to 57.5 µM; further: nearly all actives have a fitted effect of over 70% in size; further: potency means the concentration at half of the fitted maximal effect
Procedure, shortened: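 Parental S16 cells, 24 h compound, 37 °C. ATP-luminescence viability; DMSO = 0% activity, empty wells as reference; curves classified by fit quality and efficacy.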

[4] = target: Retinoic acid receptor RXR-alpha (Homo sapiens) (UniProt P19793); assay: qHTS assay for small molecule antagonists of retinoid X receptor alpha signaling (AID 588546; active means well fitted inhibition curve with a large enough effect in the signal ratio, with a control signal flat, not every such curve was filed as active; the % refers to the signal ratio; further: potency means the concentration at half of the fitted maximal effect;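 on max response: cells stimulated with 9-cis-retinoic acid as agonist; on the % scale 0 is the no-effect control and ±100 the full control effect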); conditions: HEK293T RXRa-UAS-bla, beta-lactamase ratio, antagonist mode
Procedure, shortened: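 Beta-lactamase reporter inhibition, read as CCF4 fluorescence ratio (ex 405, em 460/530 nm) after 2 h at RT. HEK293T UAS-bla cells, 2500/well, were stimulated with 9-cis-RA at 500 or 100 nM final alongside test compound for 18 h at 37 C.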

[5] = target: Luciferin 4-monooxygenase (Photinus pyralis) (UniProt P08659); assay: Biochemical firefly luciferase enzyme assay for NPC (AID 624030);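 further: purified P. pyralis luciferase at 10 nM with luciferin and ATP substrate; 0% = DMSO and -100% = full luciferase inhibition by PTC124 control; nearly all actives have a fitted effect of over 70% in size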; conditions: purified P. pyralis luciferase, luminescence, 5 min; series mostly up to 58.6 µM
Procedure, shortened: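 Purified P. pyralis luciferase at 10 nM in 50 mM Tris Acetate (final), luminescence read within 5 minutes of enzyme addition to compounds. Activity normalised to PTC124 versus DMSO; concentration-response curves classed by r2, magnitude and activity.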

[6] = S16 Schwann cell PMP22 intronic element firefly luciferase assay (AID 624032); conditions: S16 rat Schwann cells, PMP22 element FLuc, 24 h; series mostly up to 57.5 µM; further: nearly all actives have a fitted effect of over 30% in size; further: potency means the concentration at half of the fitted maximal effect
Procedure, shortened: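 Rat S16 Schwann cells stably carrying firefly luciferase driven by a PMP22 intronic element, in 10% FBS, treated 24 h at 37 C. ONE-Glo luminescence normalized to PTC124 control and DMSO (0%); curves classed by r2, magnitude and activity.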

[7] = S16 Schwann cell PMP22 intronic element beta-lactamase assay (AID 624044; calls by dose curve; further: nearly all actives have a fitted effect of over 15% in size; further: potency means the concentration at half of the fitted maximal effect); conditions: S16 rat Schwann cells, PMP22 element beta-lactamase FRET, 24 h; series mostly up to 38.3 µM
Procedure, shortened: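 Beta-lactamase reporter under a PMP22 intronic regulatory element in stable S16 rat Schwann cells; 24 h compound exposure. 460 nm blue signal normalized between DMSO (0%) and potassium clavulanate, with 535 nm FRET tracking viability; curves classed by r2 and response.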

[8] = target: Glutaminase kidney isoform, mitochondrial (Homo sapiens) (UniProt O94925); assay: qHTS for Inhibitors of Glutaminase (GLS): LOPAC Validation (AID 624146); conditions: glutaminase enzyme activity inhibition; series mostly up to 46.1 µM;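 further: glutamate product detected by oxidase and peroxidase coupled Amplex red fluorescence gain; on the % scale 0 is the no-effect control and ±100 the full control effect; nearly all actives have a fitted effect of over 60% in size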
Procedure, shortened: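 hKGA; 45 mM KH2PO4 pH 8.2 + 0.02% Tween-20; cpd via pin tool; 1 mM Gln soln; GluOx/HRP/Amplex Red; RT 30 min; fluor. t0 & final.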

[9] = target: Glucagon-like peptide 1 receptor (Homo sapiens) (UniProt P43220); assay: qHTS of GLP-1 Receptor Agonists: LOPAC Validation (AID 624148); conditions: GLP-1R agonist cell assay; series mostly up to 46.1 µM;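 further: 0% is about no effect; higher luminescence signal means agonism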
Procedure, shortened: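 HEK293 cells stably co-expressing GLP-1R and a cAMP-responsive luciferase reporter, plated 12 hours before compound, then incubated 4-6 hr at 37 deg C. Luminescence read 12 min after detection reagent.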

Sequence of Thyroid hormone receptor beta (Homo sapiens) (P10828 whole entry, looked up): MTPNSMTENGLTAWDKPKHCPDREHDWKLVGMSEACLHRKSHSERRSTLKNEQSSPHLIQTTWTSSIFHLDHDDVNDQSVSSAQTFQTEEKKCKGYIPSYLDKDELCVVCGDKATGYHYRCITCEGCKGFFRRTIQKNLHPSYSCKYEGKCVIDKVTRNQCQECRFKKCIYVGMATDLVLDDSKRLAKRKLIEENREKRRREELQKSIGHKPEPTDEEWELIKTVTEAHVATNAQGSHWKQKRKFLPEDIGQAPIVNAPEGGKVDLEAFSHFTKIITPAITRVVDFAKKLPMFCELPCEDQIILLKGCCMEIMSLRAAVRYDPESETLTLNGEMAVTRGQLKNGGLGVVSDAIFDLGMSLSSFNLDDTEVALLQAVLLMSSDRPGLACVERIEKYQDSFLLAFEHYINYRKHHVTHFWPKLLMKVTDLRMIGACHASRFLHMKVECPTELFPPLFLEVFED
Sequence of Luciferin 4-monooxygenase (Photinus pyralis) (P08659 whole entry, looked up): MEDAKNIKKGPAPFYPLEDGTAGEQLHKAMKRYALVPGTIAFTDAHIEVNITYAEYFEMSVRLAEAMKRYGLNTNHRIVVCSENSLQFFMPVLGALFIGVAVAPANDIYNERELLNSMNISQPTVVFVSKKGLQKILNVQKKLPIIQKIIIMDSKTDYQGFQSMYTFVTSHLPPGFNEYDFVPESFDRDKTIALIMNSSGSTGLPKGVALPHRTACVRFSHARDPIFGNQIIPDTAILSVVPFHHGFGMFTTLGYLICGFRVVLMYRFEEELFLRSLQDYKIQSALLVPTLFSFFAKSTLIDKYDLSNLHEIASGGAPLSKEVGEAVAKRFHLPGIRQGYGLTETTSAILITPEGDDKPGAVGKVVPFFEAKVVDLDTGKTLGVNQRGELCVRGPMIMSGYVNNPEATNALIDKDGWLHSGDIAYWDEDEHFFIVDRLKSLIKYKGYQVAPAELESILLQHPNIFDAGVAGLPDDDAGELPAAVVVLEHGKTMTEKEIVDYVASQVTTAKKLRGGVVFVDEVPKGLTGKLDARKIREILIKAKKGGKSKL
Sequence of Voltage-gated inwardly rectifying potassium channel KCNH2 (Homo sapiens) (Q12809 whole entry, looked up): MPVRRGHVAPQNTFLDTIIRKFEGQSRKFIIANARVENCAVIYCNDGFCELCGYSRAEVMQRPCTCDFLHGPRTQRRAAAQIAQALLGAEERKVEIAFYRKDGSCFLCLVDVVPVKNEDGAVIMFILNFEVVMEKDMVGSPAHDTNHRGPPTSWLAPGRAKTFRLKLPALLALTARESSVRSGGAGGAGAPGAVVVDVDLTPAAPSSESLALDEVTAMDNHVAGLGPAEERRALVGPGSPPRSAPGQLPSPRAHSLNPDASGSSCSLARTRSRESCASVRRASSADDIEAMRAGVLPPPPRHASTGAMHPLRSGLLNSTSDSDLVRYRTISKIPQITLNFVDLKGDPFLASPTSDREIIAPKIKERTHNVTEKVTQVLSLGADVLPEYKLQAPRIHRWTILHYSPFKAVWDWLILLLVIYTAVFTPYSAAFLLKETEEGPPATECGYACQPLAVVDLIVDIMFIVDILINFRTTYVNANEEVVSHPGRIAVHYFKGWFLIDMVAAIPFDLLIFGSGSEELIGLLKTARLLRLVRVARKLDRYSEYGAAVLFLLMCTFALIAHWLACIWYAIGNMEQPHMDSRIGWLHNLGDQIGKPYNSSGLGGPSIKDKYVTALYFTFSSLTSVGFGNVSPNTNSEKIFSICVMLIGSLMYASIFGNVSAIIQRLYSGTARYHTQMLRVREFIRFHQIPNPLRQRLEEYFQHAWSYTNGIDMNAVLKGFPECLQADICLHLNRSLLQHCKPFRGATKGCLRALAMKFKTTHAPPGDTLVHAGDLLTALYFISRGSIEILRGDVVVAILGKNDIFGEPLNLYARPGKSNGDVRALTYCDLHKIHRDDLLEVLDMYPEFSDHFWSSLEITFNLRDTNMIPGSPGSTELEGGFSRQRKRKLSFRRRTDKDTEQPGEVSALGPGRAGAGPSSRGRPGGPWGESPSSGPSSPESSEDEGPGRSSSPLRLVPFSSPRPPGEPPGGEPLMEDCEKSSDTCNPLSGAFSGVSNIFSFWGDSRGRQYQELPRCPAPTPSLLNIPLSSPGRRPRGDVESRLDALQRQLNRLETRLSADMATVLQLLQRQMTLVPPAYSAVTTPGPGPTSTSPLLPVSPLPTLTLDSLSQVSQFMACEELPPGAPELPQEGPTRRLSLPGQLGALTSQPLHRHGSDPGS
Sequence of Retinoic acid receptor RXR-alpha (Homo sapiens) (P19793 whole entry, looked up): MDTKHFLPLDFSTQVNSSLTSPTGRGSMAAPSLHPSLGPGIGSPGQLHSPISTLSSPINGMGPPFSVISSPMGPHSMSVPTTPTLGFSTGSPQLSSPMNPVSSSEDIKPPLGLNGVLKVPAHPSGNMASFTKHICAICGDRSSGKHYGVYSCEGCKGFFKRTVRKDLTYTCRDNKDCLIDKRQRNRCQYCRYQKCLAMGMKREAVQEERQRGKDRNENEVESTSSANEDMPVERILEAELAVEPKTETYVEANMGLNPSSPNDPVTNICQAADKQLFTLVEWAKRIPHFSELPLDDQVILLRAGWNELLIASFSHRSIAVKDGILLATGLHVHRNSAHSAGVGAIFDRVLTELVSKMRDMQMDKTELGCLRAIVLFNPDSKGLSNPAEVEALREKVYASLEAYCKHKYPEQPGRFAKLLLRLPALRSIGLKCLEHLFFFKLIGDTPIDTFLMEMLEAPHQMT
Sequence of Glutaminase kidney isoform, mitochondrial (Homo sapiens) (O94925 whole entry, looked up, canonical isoform): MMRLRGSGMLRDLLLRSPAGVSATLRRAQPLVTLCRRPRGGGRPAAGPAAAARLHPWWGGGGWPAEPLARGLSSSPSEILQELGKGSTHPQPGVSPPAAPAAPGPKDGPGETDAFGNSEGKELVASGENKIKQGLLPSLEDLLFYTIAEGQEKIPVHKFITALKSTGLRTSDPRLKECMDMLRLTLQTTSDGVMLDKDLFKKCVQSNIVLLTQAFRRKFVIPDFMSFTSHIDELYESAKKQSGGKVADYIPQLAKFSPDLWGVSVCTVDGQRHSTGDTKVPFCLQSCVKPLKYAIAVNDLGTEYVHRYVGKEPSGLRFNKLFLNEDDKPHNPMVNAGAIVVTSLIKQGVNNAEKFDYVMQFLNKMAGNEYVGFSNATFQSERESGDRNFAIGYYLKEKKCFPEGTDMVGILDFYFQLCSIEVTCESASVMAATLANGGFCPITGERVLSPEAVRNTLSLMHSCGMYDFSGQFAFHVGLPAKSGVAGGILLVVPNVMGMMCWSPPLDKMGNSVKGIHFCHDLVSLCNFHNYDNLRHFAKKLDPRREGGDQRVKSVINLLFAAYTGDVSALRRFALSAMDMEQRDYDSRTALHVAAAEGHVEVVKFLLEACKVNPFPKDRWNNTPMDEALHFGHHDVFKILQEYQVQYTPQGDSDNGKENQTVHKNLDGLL
Sequence of Glucagon-like peptide 1 receptor (Homo sapiens) (P43220 whole entry, looked up): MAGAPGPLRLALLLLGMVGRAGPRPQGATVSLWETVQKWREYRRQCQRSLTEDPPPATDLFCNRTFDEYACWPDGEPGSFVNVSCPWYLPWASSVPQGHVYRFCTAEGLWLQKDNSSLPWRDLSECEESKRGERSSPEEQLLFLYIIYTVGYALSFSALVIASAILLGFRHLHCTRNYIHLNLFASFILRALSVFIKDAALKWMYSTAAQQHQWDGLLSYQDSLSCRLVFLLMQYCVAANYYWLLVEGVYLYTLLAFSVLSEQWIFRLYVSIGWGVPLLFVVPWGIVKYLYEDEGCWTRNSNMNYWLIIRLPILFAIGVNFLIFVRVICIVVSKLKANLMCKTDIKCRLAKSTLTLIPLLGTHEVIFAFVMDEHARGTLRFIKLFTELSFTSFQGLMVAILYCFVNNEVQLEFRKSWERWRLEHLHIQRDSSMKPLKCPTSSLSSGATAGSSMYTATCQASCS

O=[N+]([O-])C(Br)(CO)CO
inactive: activity change % (negative = inhibition) [1] 5.27% | Potency [2]
active: Potency [3] 28.7 µM

O=C1C[C@@H]2OCC=C3CN4CC[C@]56c7ccccc7N1[C@H]5[C@H]2[C@H]3C[C@H]46
active: Potency [2] 14.1 µM
inactive: max response [4] -7.88% | activity change % (negative = inhibition) [1] 0.757%

ClC(Cl)(Cl)Cl
inactive: max response [4] 1.39% | activity change % (negative = inhibition) [1] -13.7% and 5.43% | Potency [2] | Potency [5] | Potency [3] | Potency [6] | Potency [7]

N#CN
inactive: max response [4] -9.07% | Potency [2] | Potency [5] | Potency [3] | Potency [6] | Potency [7]

CCCSP(=O)(OCC)SCCC
inactive: max response [4] -0.503% | activity change % (negative = inhibition) [1] 4.95% | Potency [5]

[O]=[Cr](=[O])([OH])[O][Cr](=[O])(=[O])[OH]
active: Potency [3] 4.05 µM and 2.87 µM
inactive: max response [4] -10.4% and -3.4% | activity change % (negative = inhibition) [1] -20.9% | Potency [2] | Potency [5] | Potency [7]

ClCC1CO1 (stereo not drawn)
inactive: max response [4] -1.88% | activity change % (negative = inhibition) [1] 1.74% | Potency [5] | Potency [6] | Potency [7]

O=C(O)C(Cl)(Cl)Cl
inactive: max response [4] -6.5% | activity change % (negative = inhibition) [1] 2.2% and 9.95% | Potency [2] | Potency [5] | Potency [3] | Potency [6] | Potency [7]

O=CC=O
inactive: max response [4] 9.93% | activity change % (negative = inhibition) [1] -1.9% | Potency [2] | Potency [5] | Potency [3] | Potency [6] | Potency [7]

CC(C)CCON=O
inactive: activity change % (negative = inhibition) [1] -6.62% | Potency [2] | Potency [5] | Potency [6] | Potency [7]

O=Cc1ccco1
inactive: max response [4] -1.1% | activity change % (negative = inhibition) [1] -3.01% | Potency [2] | Potency [5] | Potency [3] | Potency [6] | Potency [7]

O=[N+]([O-])c1ccc(F)c([N+](=O)[O-])c1
inactive: max response [4] 1.55% | activity change % (negative = inhibition) [1] 5.42% | Potency [2] | Potency [5] | Potency [3] | Potency [6]

O=[N+]([O-])c1ccccc1
inactive: max response [4] -0.8% | activity change % (negative = inhibition) [1] -11.4% | Potency [2] | Potency [5] | Potency [6] | Potency [7]

CCOP(=O)(OCC)O/C(=C/Cl)c1ccc(Cl)cc1Cl
inactive: max response [4] -33.2% and -25.5% | activity change % (negative = inhibition) [1] -5.99% | Potency [5] | Potency [3] | Potency [6]

COc1ccc2c(c1OC)C(=O)OC2C1c2cc3c(cc2CCN1C)OCO3 (stereo not drawn)
inactive: max response [4] 20.7% | activity change % (negative = inhibition) [1] -14.3%

O=C(NCNC(=O)NC1C(=O)NC(=O)N1CO)NC1C(=O)NC(=O)N1CO (stereo not drawn)
inactive: max response [4] -8.07% | activity change % (negative = inhibition) [1] -0.544% | Potency [5] | Potency [3] | Potency [6] | Potency [7]

O=C1C=CC(=O)C=C1
inactive: max response [4] -9.47% | activity change % (negative = inhibition) [1] -10.9% | Potency [2] | Potency [8] | outcome [9]

C[C@]12CCC(=O)C[C@@H]1CC[C@@H]1[C@@H]2CC[C@]2(C)[C@@H](O)CC[C@@H]12
inactive: max response [4] -6.47% | activity change % (negative = inhibition) [1] 2.39% | Potency [5] | Potency [3] | Potency [7]

ClC=C(Cl)Cl
inactive: max response [4] 5.36% and -18.5% | activity change % (negative = inhibition) [1] -2.56% | Potency [2] | Potency [5] | Potency [3] | Potency [6]

COC1=CC(=O)O[C@@H](/C=C/c2ccccc2)C1
inactive: max response [4] 18.3% | activity change % (negative = inhibition) [1] -5.64% | Potency [2]

[O]=[Cd]
inactive: max response [4] -2.87% | activity change % (negative = inhibition) [1] -10.1% | Potency [2] | Potency [5] | Potency [3] | Potency [6] | Potency [7]

CCCCCCCCOC(=O)c1ccccc1C(=O)OCCCCCCCC
inactive: max response [4] 24.3% and -9.86% | activity change % (negative = inhibition) [1] 0.822% | Potency [5] | Potency [3] | Potency [6] | Potency [7]

Oc1cc(Cl)c(Cl)cc1Cl
inactive: max response [4] -11.3% and 1.52% | activity change % (negative = inhibition) [1] 5.32% and 6.79% | Potency [2] | Potency [5] | Potency [6] | Potency [7]

O=C1CCO1
inactive: max response [4] 14.1% | activity change % (negative = inhibition) [1] 16.1% | Potency [2] | Potency [5] | Potency [3] | Potency [6] | Potency [7]

O=C/C=C/c1ccccc1
inactive: max response [4] 12.1% and 26.2% | activity change % (negative = inhibition) [1] 12.8% and -9.11% | Potency [2] | Potency [5] | Potency [3] | Potency [6] | Potency [7]

O=C1C2CC=CCC2C(=O)N1SC(Cl)(Cl)Cl (stereo not drawn)
active: Potency [6] 12.8 µM | Potency [7] 22.4 µM
inactive: max response [4] 15%

C[CH2][Hg][S]c1ccccc1C(=O)O
active: Potency [4] 2.24 µM | Potency [3] 1.28 µM | Potency [6] 0.721 µM
inactive: Potency [2]
